High-throughput results deposited in PubChem BioAssay by National Center for Advancing Translational Sciences (NCATS).
D3 antag: qHTS of D3 Dopamine Receptor Antagonist: qHTS. D(3) dopamine receptor (Homo sapiens), P35462. max response, negative = inhibition, %. AID 652054, 2013. actives 2.5% (n = 360,000). D3R cells, DiscoveRx beta-arrestin luminescence, antagonist mode; active compounds read low; in the data active means max response below about -50%; inconclusive means no clear call, values can overlap the other calls
Target sequence (P35462 whole entry, looked up): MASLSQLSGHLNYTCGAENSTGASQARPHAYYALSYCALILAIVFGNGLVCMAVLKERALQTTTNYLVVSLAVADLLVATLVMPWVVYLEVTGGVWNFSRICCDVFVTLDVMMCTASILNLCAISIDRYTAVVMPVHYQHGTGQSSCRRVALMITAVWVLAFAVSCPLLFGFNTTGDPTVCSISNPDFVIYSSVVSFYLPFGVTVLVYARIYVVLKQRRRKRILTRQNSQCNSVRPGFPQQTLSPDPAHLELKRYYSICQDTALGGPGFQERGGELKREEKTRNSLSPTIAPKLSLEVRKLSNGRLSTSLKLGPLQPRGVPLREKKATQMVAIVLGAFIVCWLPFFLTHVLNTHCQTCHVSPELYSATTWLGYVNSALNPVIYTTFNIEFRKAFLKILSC
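Cells expressing the human receptor were seeded at 1500 cells/well, incubated overnight at 37 degrees C in 5% CO2, then exposed to library compounds with dopamine controls for 90 minutes at 37 degrees C before luminescent detection.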
Giardia killer: Small Molecules that selectively kill Giardia lamblia: qHTS | Giardia lamblia trophozoite viability | activity change, % at 7.66 µM, hits read low | actives 0.15% (n = 340,000); in the data active means activity change below about -80%; inconclusive means between about -30% and that limit;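 further: parasites exposed to compound for two days anaerobically before the ATP read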
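Giardia trophozoites, 100 cells per well, were exposed to compounds for 48 hrs at 37 deg C under anaerobic conditions; viability was then read as ATP content by bioluminescence after 15-30 min at room temperature.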
DRD3 agonist: qHTS of D3 Dopamine Receptor Agonist: qHTS; AID 652048, 2013; D3R DiscoveRx beta-arrestin cells, luminescence, 90 min; actives 0.58% (n = 410,000); max activation, %; in the data active means max activation above about 30%
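Cells at 1500/well, incubated overnight, then treated with pinned compounds (dopamine as control) for 90 min at 37 degrees C. DiscoveRx reagent added for 30 - 60 minutes at room temperature; luminescence read.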
B2AR arrestin: qHTS assay of beta-arrestin-biased ligands of beta2-adrenergic receptor; Beta-2 adrenergic receptor (Homo sapiens), P07550; actives 0.02% (n = 330,000); beta-arrestin recruitment to beta2AR, cell-based reporter; Potency, µM (top dose mostly 46.1 µM), usual class: activators; AID 492947, 2010; active means well fitted activation curve with a large enough effect; inconclusive means small, poorly fitted or top-dose-only effect; further: nearly all actives have a fitted effect of over 65% in size
Hits are given with their value; – = inactive; ? = inconclusive; · = not tested or not shown; ! = not confirmed by another sample. An excerpt weighted towards active compounds, which were near 2.8% of everything screened.

SMILES	D3 antag	Giardia killer	DRD3 agonist	B2AR arrestin
COc1ccc(NC(=O)c2nc[nH]c2C(=O)NCc2ccccc2)cc1	–	–	57	–
Nc1ncnc(Sc2ccccc2)c1[N+](=O)[O-]	–	–	–	–
N#Cc1c(NC(=O)CN2C(=O)c3ccccc3C2=O)oc(-c2ccccc2)c1-c1ccccc1	?	–	–	·
O=[N+]([O-])c1cc(Br)cc(/C=N/n2cnnc2)c1O	?	–	–	–
O=C(O)CCCCCNC(=O)CCn1nnc2ccccc2c1=O	-52	–	–	–
CCN(CC)C(=O)c1[nH]cnc1C(=O)NCC(=O)OCc1ccccc1	–	–	39	–
CCOC(=O)C(CCSC)Nc1nc(Cl)nc(Nc2ccc(Cl)cc2)n1 (stereo unspecified)	-58	–	–	·
CCOC(=O)C1=C(Cc2ccc(Cl)cc2)C(=O)c2ccccc2C1=O	-76.1	–	–	–
CN1CCN(c2ccccc2NC(=O)c2ccc(N3CCCCC3)c([N+](=O)[O-])c2)CC1	–	–	–	–
COc1ccc(/C=N/NC(=O)c2cccc([N+](=O)[O-])c2)cc1OS(=O)(=O)c1ccc(C)cc1	?	–	–	–
Cc1cccc(C)c1NC(=O)c1cc(S(N)(=O)=O)c(Cl)cc1O	·	·	–	·
CCn1cnc2cc(NS(=O)(=O)c3ccc(C)cc3)ccc21	–	–	–	–
CCc1cccc2c(-c3ccccc3)nc(SCC(=O)Nc3ccccc3)nc12	·	·	–	·
FC(F)(F)c1cccc(OCCN2CCN(Cc3ccccc3)CC2)c1	-82.4	–	–	–
Cc1n(N)c2ccccc2[n+]1CC(=O)c1ccccc1	-82	–	–	–
CN1CCc2nc(SCC(=O)Nc3ccc(Cl)cc3)c(C#N)cc2C1	-60	–	–	·
C[C@H](CCCC(C)(C)O)[C@H]1CC[C@H]2[C@@H]3CC=C4C[C@@H](O)CC[C@]4(C)[C@H]3CC[C@]12C	·	·	–	·
Cc1ccccc1OCC(O)CN1CCN(CCN2C(=O)c3cccc4cccc(c34)C2=O)CC1 (stereo unspecified)	-86.0	–	–	–
c1ccc(CNc2nc(-c3ccccn3)nc3ccccc23)cc1	-74	–	–	–
CCN1C[C@@H]2[C@@H]3C(=O)N(Cc4ccccc4)C(=O)[C@@H]3[C@](C)(C1=O)N2C(=O)c1ccccc1	–	?	43.4	·
O=C(CN1CCC(n2nnc3cc(F)ccc32)CC1)NC1CCCCC1	-85.5	–	–	–
O=C(C1CCN(c2ncnc3c2nc2n3CCCCC2)CC1)N1CCN(c2ccc(F)cc2)CC1	–	–	48.1!	–
O=C(NCCN1CCOCC1)N1c2ccccc2Sc2ccccc21	-53.1	–	–	–
CC1CCN(CC(=O)Nc2ccc(S(=O)(=O)N3CCCC(C)C3)cc2)CC1 (stereo unspecified)	–	–	–	–
CCOc1ccc(C2c3[nH]c4ccccc4c3CCN2C(=O)CSc2ccccc2)cc1 (stereo unspecified)	·	·	–	·
SMILES	D3 antag	Giardia killer	DRD3 agonist	B2AR arrestin
Cn1c(N)c(C(=O)COC(=O)c2cc(C3CC3)nc3ccccc23)c(=O)n(C)c1=O	–	–	36	–
COc1ccc(O)c(-c2[nH]ncc2C(=O)c2ccccc2)c1	-57.1	–	–	–
Cc1nnc(C(C)C)n1C1C[C@H]2CC[C@@H](C1)N2CC[C@H](NC(=O)C1CCC(F)(F)CC1)c1ccccc1 (stereo partly specified)	·	·	–	·
O=C1Nc2c(Br)cccc2C1=O	-94	–	–	–
O=C(CNC(=O)c1ccco1)OCC(=O)c1ccc(Cl)cc1	–	–	–	–
Cc1ccc(NC(=O)C(Cc2ccccc2)NS(=O)(=O)c2ccc3c(c2)c(=O)n(C)c(=O)n3C)c(C)c1 (stereo unspecified)	·	·	–	·
C=C1CCN(C(C)C(=O)OCc2cccc(C)c2)S(=O)(=O)c2ccccc21 (stereo unspecified)	·	–	·	·
CCOc1cc(NC(C)=O)ccc1C(=O)OC	·	·	–	·
C/C=C/c1c(F)c(F)c(Oc2ccc(C(=O)O)cc2)c(F)c1F	–	–	31	–
Oc1cccc(-c2c3nc(c(-c4cccc(O)c4)c4ccc([nH]4)c(-c4cccc(O)c4)c4nc(c(-c5cccc(O)c5)c5ccc2[nH]5)CC4)C=C3)c1	·	·	–	·
CN(C)C(CNC(=O)c1ccc(C(=O)c2ccccc2)cc1)c1ccccc1 (stereo unspecified)	-57	–	–	–
CC(C)(C)OC(=O)CNC(=O)c1[nH]cnc1C(=O)NCCCCCN	–	–	–	–
Cc1ccc(C)c(CNC(=O)c2ccc3c(c2)nc2n3CCCCC2)c1	·	·	–	·
Cc1ccc(CN(Cc2ccco2)C(=O)c2oc3c(C)c(C)ccc3c2C)cc1	·	·	–	·
Cc1ccc([C@@H]2CC=C(C(=O)O)[C@H](c3ccc(F)cc3)N2S(=O)(=O)c2ccc(C)cc2)cc1	-83	–	–	–
CCOc1ccccc1CNC(=O)CCCN1C(=O)CCn2nc(-c3cccn3C)cc21	·	·	–	·
CC(=O)Nc1ccc(OCC(O)Cn2c3ccccc3c3ccccc32)c(C)c1 (stereo unspecified)	–	–	30.9	–
CN(C)c1cccc(CNC(=O)c2ccc3sc([C@@H]4O[C@H](CO)[C@H](O)[C@H](O)[C@H]4O)nc3c2)c1	-101.1	·	–	·
COc1ccccc1N1CCN(S(=O)(=O)c2c(C)nc3sc(C)c(C)n3c2=O)CC1	·	·	–	·
Cc1cccc2nc(-c3cccc(NS(=O)(=O)c4ccccc4)c3)cn12	·	·	–	·
Cc1ccc(-n2ncc(C(=O)NCc3ccco3)c2C2CCN(C(=O)OC(C)(C)C)CC2)cc1C	·	·	–	·
CC(C)(C)NCC(O)c1ccc(O)c(CO)n1 (stereo unspecified)	·	·	–	·
COc1ccc(CN2C(=O)N(c3ccccc3)C(=O)C2c2ccccc2)cc1COc1ccc(NC(C)=O)cc1 (stereo unspecified)	·	–	·	·
CC1(C)[N+]([O-])=C2C(=[N+]([O-])C1(C)C)c1ccccc1/C2=N\O	–	-98.3	–	–
N#Cc1c(NC(=O)CCN2C(=O)c3ccccc3C2=O)oc(-c2ccccc2)c1-c1ccccc1	-85.3	–	–	–
SMILES	D3 antag	Giardia killer	DRD3 agonist	B2AR arrestin
CC1CCCN(CCCNS(=O)(=O)c2cc(Br)cc3c2N(C(=O)C2CC2)CC3)C1 (stereo unspecified)	–	–	–	–
COC(=O)c1cccc(NC(=O)CSc2nc(=O)cc(N)n2-c2ccccc2)c1	-51	–	–	–
CCNC(=S)N/N=C(\C)c1ccc2ccccc2c1OC(F)F	–	–	30	–
CCC(c1nnnn1Cc1cccs1)N1CCN(C2CCCC2)CC1 (stereo unspecified)	-63	–	–	–
O=C(COc1ccccc1[N+](=O)[O-])Nc1ccc(N2CCN(C(=O)c3cccs3)CC2)cc1	–	–	33.7	–
CCCC[C@@H]1CNC(=O)C(=O)N1CCCc1cc(OC)c(OC)c(OC)c1	–	–	30.5	–
CC(C)CC1Nc2ncnc(N3CCN(c4ccccn4)CC3)c2N(Cc2ccc(Br)cc2)C1=O (stereo unspecified)	-99!	–	–	–
Cc1cccc(CNC(=O)CN2C(=O)CSc3c2c(C)nn3-c2ccccc2)c1	·	·	–	·
CC(=O)c1cccc(-c2ccnc3c2CC(C(=O)Nc2ccc(Cl)cc2)O3)c1 (stereo unspecified)	-61	·	–	·
COc1ccc(CNC(=O)c2cc3ccccn3n2)cc1OC	·	·	–	·
O=C(CCNS(=O)(=O)c1ccc(Br)s1)Nc1ccc(Cl)cc1	-52	–	–	–
CCCC(=O)OCCNc1cc(Sc2nc3ccccc3[nH]2)c2nonc2c1[N+](=O)[O-]	-82.8	–	–	–
CN(CCc1ccccc1)C1CCCN(S(=O)(=O)c2cccc(F)c2)C1 (stereo unspecified)	-63.4	–	–	–
CCN(CC)CCOC(=O)c1ccc(NC(=O)CCNC(=O)Cn2ccc3ccccc3c2=O)cc1	-64	–	–	–
O=C(O)CC(CCc1ccccc1)OC1OC(CO)C(O)C(O)C1O (stereo unspecified)	–	–	33	–
CS(=O)(=O)N(CC(=O)N1CCCCCC1)Cc1ccc(Cl)cc1	-78.4	–	–	–
